Experimental data from PubChem BioAssay AID1508600 (Functional Genomics Laboratory (NCATS/FGL), 2020).
Out of some 53,000 sequences screened, about 3,700 (7%) were called active. The full list was thinned out, with actives kept by preference. Unmarked numbers belong to inactive results.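 The calls were made as follows: active = gene knockdowns whose robust z-score for IL-1 alpha signal is at least 2 or at most -2, so actives lie on both sides; inactive = the rest.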

Assay: Components of the Cytosolic LPS Sensing Pathway: Gene Identification via Genome-wide siRNA Screen;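 also: robust z of the log signal after scaling to non-targeting control siRNA wells of the plate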
Conditions: RAW264.7 macrophages, IL-1a HTRF, actives lie on both sides, screened at 100 nM (by protocol), cells primed 5 h with Pam3CSK4 first
How it was run: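 Cells (RAW264.7, 1×10^4 per well) were transfected with siRNA at 100 nM and cultured 48h at 37 degrees C. Pam3CSK4 was added for 5 hours; LipidA transfection followed for 24 hour. IL-1a was then measured by HTRF.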

Sequence	z-score
GGUUACCCAACUUGAAGGATT against Parp16	1.37
CCCUGUUAUUAUCUUGAUUTT against Arv1	-1.16
GAAUCUGGUGAAGUAUUAUTT against Phip	0.518
GGCUACCCUUUUGAACCUCTT against Psmd3	-2.81 (active)
GCUUGUAGGUGGAUACAUGTT against Slc30a4	-0.161
GGCACACAAUUUUCACUGATT against Pcdhb9	0.315
GCCCACCGACUUUAUUAACTT against Tfap2d	0.541
GCCUUUGAGGUUAUGAUCATT against Klk7	-1.09
GGUCCAUGAUUGAAACACGTT against Srpr	0.798
GGAUAUCAGGGUUGUUAAGTT against Txnl4b	0.952
GCUGGAAUACGGAAAAUGGTT against Gbe1	-1.56
CCAAUCACCAGAGACUAACTT against Slain1	2.81 (active)
GCUCUAACGUAUGAUGCCATT against Nde1	0.206
CCAGAUGGGAUACCUCUACTT against Tmed6	0.303
GGAUUUUUCAGAUUCUAGATT against Hs6st2	0.375
CGUGGUGCCUUUGAAUCUGTT against 9530056K15Rik	1.2
GGAGUUGUGGAAUUCUCUATT against Extl2	-1.3
GGUCGAUGCAAAGAUGCUGTT against Smoc1	0.811
CCGGAGUAACUCUCUAACATT against Apbb3	-0.291
GGACGACAACGACAUCAUGTT against Sfrp2	0.475
GGAUAAGGUAAUCUCGGUATT against Olfr710	-0.472
GGAAAUCUCAGAAAUCAAATT against Pmf1	-1.15

Sequence	z-score
GGAACUGGACAAGGACGAUTT against Arhgdia	1.17
GCAGUUGAUGAUAAUGUGATT against Pot1b	-0.0269
GCCCUCACAGCCAGAAUUGTT against Pram1	-2.15 (active)
GCUUUGCAAUUCACAGGGATT against Scgb1b27	-1.76
GGGUUUGACCUGAUUUCUCTT against Col9a1	0.305
CCUAAGAUUUUGGAACAAATT against Cenpm	-0.47
GGAAUAUGUUUAGCAUCUGTT against Mfsd5	-0.437
GCGCCUUAACCAAGAAGUUTT against Cox18	2.84 (active)
GCUAUUAAGUUUACCCUAGTT against A730089K16Rik	-1.31
GGUAUGCUCUCUGUUGACUTT against Olfr922	0.472
GGAACACCAUCAAUAAACUTT against Tjap1	-2.09 (active)
CCGAUUAGAAAAGACCAAATT against Ccdc25	0.727
GGCUGGAGAAAAUGAUGAATT against Rwdd1	-0.267
CCCUGAAAAUUAUCGAGCGTT against Galnt18	-0.493
GCAGCUAAGCACUGGAAAATT against Coq4	0.318
CCAAUUGCUAAUCCUUUGUTT against Pin1	1.52
UCUGACAUUGACUCUAGCCTT against Fbxw16	-2.5 (active)
GGGAGACAAUCGUUUUAGCTT against Tgfbi	0.698
GGGCUUUCUCAGAAAAGAATT against Olfr508	-1.29
GCAAGAUCCCGACACAUACTT against Tead4	-2.22 (active)
CCUUAUCUGGAGUGCGAGATT against Gpr158	0.452
GGACUAUCCAGGAAUCGUGTT against Ergic3	0.713

Sequence	z-score
CCUGUUUCAGUCAUUAGUGTT against Slc22a2	2.6 (active)
CGGCCUGGGUCCCGUGGACTT against Hs3st6	-1.18
GGCUUUUUGUUAAGGCAGCTT against Ap1ar	1.59
CCGUGAAAAUCAGUAAUUATT against Cacybp	-0.546
CCAGUGUAGAGCACAAAUCTT against Ahr	2.51 (active)
GCACCAUCGACUAAUCAAATT against 1700029J07Rik	1.12
GCUCCUGGGAUACGUAUUATT against Abhd16a	-2 (active)
GGUGAUUCCAUUACCUAGUTT against Pde12	0.572
GGAAAAGAAAGAUGUGACUTT against Trappc9	-2.55 (active)
CCUUUUAGGGAAAUUUGCATT against Mcm9	0.651
GGCCCUCCCAAAUCAUUUGTT against Slc30a6	0.188
GGGCUGUGAUAUGCAACUCTT against Teddm2	-0.988
CCAUUCAUACCAUACCUGUTT against Tmem50a	-0.521
GCCUCGAGAUAUUCUUUGUTT against Snrnp200	-2.07 (active)
GGGAAACUCUGCAUGAGUATT against Tenm1	-0.137
GGGAGAAAAUUGGCUUAGATT against Dclre1b	0.424
GGAUACAUUGAGAAAGACUTT against Tor1aip2	2.43 (active)
GCCAUUCUAAGCUGCCAAATT against Mcat	-0.000938
GGCCAUAAACAACCAUUUATT against Ppp1r1b	0.747
GCCUCAAUUGUUUACUUAUTT against Edn2	0.404
GCUAAGAAACUGGUCUCAUTT against Reg4	-0.151
GGUAAGGACUAUUUGAAUUTT against Lpar1	-0.429

Sequence	z-score
GCGUGGAUAGUUUCACAGCTT against Fbp1	-0.142
CCUCUUAUAUGCAUGUGGCTT against Olfr410	-2.13 (active)
CCCAUAUCCUAGCUCUCUUTT against Olfr1230	-1.49
GGAUUCAAAGCUUCCUUUATT against Eras	0.115
GGUGUUUUUGUCCAGGUCATT against Kcnk3	-0.618
GCGAAAGCAGGAUACUCCUTT against Mtmr11	1.01
GGAAGAAUCCUCCAUGGAGTT against Mrpl24	1.35
GCUGUAAUGCUAAUGACAUTT against Gpr22	1.23
GGAAUCGAAACCAAUGUGUTT against Il1rl2	-0.471
GGUAUUGAGUAUCUUAGGUTT against Atf7	-0.543
GGUGGCAGUCACCAUUCUUTT against Il17rd	-0.364
GGAGAAGAAAAAGAUUAUCTT against Atp6v1d	1.07
GGUCAAUAUUGGCUUAUGUTT against Tmem42	-1.43
GCUAGUGACUUUGAGAUUGTT against Msh5	-0.75
GCGGAUUGUCUUCCUAGACTT against Smg9	-1.14
GCCAUCACAAUUCUAAUCCTT against Vmn2r123	-1.54
UUCCCACUCUGACUAUUUUTT against Olfr970	-0.0332
GCACUCUGUUCAGCUAAAATT against Tafa3	2.16 (active)
GGAACUGCCUGAAAAAAUGTT against Dcn	-2.76 (active)
GGCUGCUGAAGCAAAUAAGTT against Ankrd17	3.38 (active)
GCUACAGGGAAGUAUUGAATT against Apc	2.05 (active)
GGAAUGUCACUUUGACUCUTT against Arxes1	-0.533

Sequence	z-score
GCUAUUCUGUCUACGUGUATT against H2bc18	-0.356
GGAGCAGAACAUUAUCUUCTT against Tnn	0.603
GGGUCUACGAAGAAUAGGGTT against Cxcl14	0.744
GGACUACAUAAGGAAGGUUTT against Ccdc130	1.64
GGGCCUGUAAUGGUGUACATT against B230317F23Rik	2.56 (active)
GGAGCUGAUGACUUCAGGCTT against Mmp19	1.17
GGACCAGAUUGCUAAUGAGTT against Fam13a	-0.0932
GCAGAUAGAAGACUGGAAUTT against 1700024G13Rik	0.424
GGAUUUUCUCUAUGCAGGCTT against Dcaf15	0.0862
GGAAAGAAGGACAUGUUGCTT against Fbxo2	-1.22
GCUCGAAAACUGAGAGUUATT against Pcdhgb1	3.32 (active)
GGCUAUGGAACAAAGUACUTT against Sostdc1	0.838
GCCUGUAUAGAUGCUAUUCTT against Setd1a	-0.894
GCUAUUUUGGGACGAGUCATT against Col13a1	-0.7
GGCACAUUGCUGAAGCCCATT against Aldoa	-2.42 (active)
CCUUUAACUUUCUCCUACCTT against Nfkbid	3.45 (active)
GGAAAUCUAAAAGUCCUCCTT against Il17re	0.2
GGAAAUGCGCCAUGAGUUGTT against Soga3	-0.124
GCUAUAAUUUGACAGUUAGTT against Lrba	0.0367
GGACGAUUCUUUUCUCCAGTT against Surf1	-2.07 (active)
